Experimental data as given in PubChem BioAssay (NCI).
Values joined by “and” are separate entries in the source; they are usually repeats but may differ in a detail not shown here. Identical values can stand only once. The panel holds about 83,000 compounds, 20% with a hit somewhere; the sample as a whole holds those more often.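 Plates (96-well) were seeded with cells, treated with compound at one concentration, and incubated for 48 hours before percent growth was determined.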

Tests used:
Assay in all cases: NCI-60 one-dose screen, 48 h (100 = growth as untreated, 0 = no growth, -100 = all killed)
Details in all cases: 10 µM unless noted; active = growth percent below 10; inactive = the rest
HCT-15 colon = system: HCT-15 colon
HT29 colon = system: HT29 colon
SNB-75 CNS = system: SNB-75 CNS
SNB-19 CNS = system: SNB-19 CNS
U251 CNS = system: U251 CNS
PC-3 prostate = system: PC-3 prostate
SK-MEL-5 melanoma = system: SK-MEL-5 melanoma
UACC-62 melanoma = system: UACC-62 melanoma
LOX IMVI melanoma = system: LOX IMVI melanoma
SK-MEL-28 melanoma = system: SK-MEL-28 melanoma

Measured: growth

CCOc1ccc(/C=C\C(=O)O)cc1
inactive: HCT-15 colon 105% | HT29 colon 105% | SNB-75 CNS 104% | SNB-19 CNS 106% | U251 CNS 103% | PC-3 prostate 102% | SK-MEL-5 melanoma 108% | UACC-62 melanoma 109% | LOX IMVI melanoma 105% | SK-MEL-28 melanoma 107%

O=C1CCC(=O)N1CC1CC2CCC1C2 (centres undefined)
inactive: HCT-15 colon 107% and 104% | HT29 colon 103% and 95.8% | SNB-75 CNS 87.2% and 73.1% | SNB-19 CNS 101% and 90.3% | U251 CNS 91.7% and 100% | PC-3 prostate 94.1% and 104% | SK-MEL-5 melanoma 110% and 92.6% | UACC-62 melanoma 96.5% and 88.5% | LOX IMVI melanoma 101% and 96.2%

CC1(CO)CCCC1NCCNC1CCCC1(C)CO (centres undefined)
inactive: HCT-15 colon 96.8% and 99% | HT29 colon 91.3% and 103% | SNB-75 CNS 84.7% and 97.9% | SNB-19 CNS 102% and 103% | U251 CNS 106% | PC-3 prostate 90.9% and 95% | SK-MEL-5 melanoma 99.7% and 101% | UACC-62 melanoma 99% and 102% | LOX IMVI melanoma 98.8% | SK-MEL-28 melanoma 104% and 108%

CCc1ccccc1-n1[nH]c(C)c(C=N)c1=O
inactive: HCT-15 colon 98.3% | HT29 colon 114% | SNB-75 CNS 101% | SNB-19 CNS 104% | U251 CNS 109% | PC-3 prostate 94.7% | SK-MEL-5 melanoma 104% | UACC-62 melanoma 101% | LOX IMVI melanoma 99.1% | SK-MEL-28 melanoma 110%

N#CC1c2ccccc2C=CN1C(=O)c1ccccc1 (centres undefined)
inactive: HCT-15 colon 111% and 104% | HT29 colon 112% and 107% | SNB-75 CNS 92.1% and 98% | SNB-19 CNS 103% and 109% | U251 CNS 101% and 97.5% | PC-3 prostate 92.4% and 146% | SK-MEL-5 melanoma 97.1% and 107% | UACC-62 melanoma 97.4% and 83.7% | LOX IMVI melanoma 102% and 94.8%

N=C(N=C(N)N)N1CCOCC1
inactive: HCT-15 colon 101% and 94.5% | HT29 colon 104% and 111% | SNB-75 CNS 90.5% and 89.8% | SNB-19 CNS 110% and 99.1% | U251 CNS 101% and 103% | PC-3 prostate 93.7% and 94.5% | SK-MEL-5 melanoma 96.1% and 98% | UACC-62 melanoma 105% and 100% | LOX IMVI melanoma 102% and 93.2%

CCCC(=O)Oc1ccc(CC)cc1
inactive: HCT-15 colon 99.5% | HT29 colon 108% | SNB-75 CNS 88.8% | SNB-19 CNS 109% | U251 CNS 98.4% | PC-3 prostate 101% | SK-MEL-5 melanoma 106% | UACC-62 melanoma 105% | LOX IMVI melanoma 97.8%

CCN(CC)CCO/N=C1\CC(c2ccc(OC)c(OC)c2)Oc2ccccc21 (centres undefined)
inactive: HCT-15 colon 88.6% | HT29 colon 74.8% | SNB-75 CNS 68% | SNB-19 CNS 98.5% | U251 CNS 93.6% | PC-3 prostate 83% | SK-MEL-5 melanoma 93.4% | UACC-62 melanoma 107% | LOX IMVI melanoma 89.6% | SK-MEL-28 melanoma 107%

OCc1ccccc1F
inactive: HCT-15 colon 15% | HT29 colon 31.3% | SNB-75 CNS 126% | SNB-19 CNS 103% | U251 CNS 80.5% | PC-3 prostate 71.9% | SK-MEL-5 melanoma 95.7% | UACC-62 melanoma 84% | LOX IMVI melanoma 75.8%

COc1cc(Cl)ccc1C
inactive: HCT-15 colon 14.3% | HT29 colon 27.1% | SNB-75 CNS 110% | SNB-19 CNS 79% | U251 CNS 78% | PC-3 prostate 74.1% | SK-MEL-5 melanoma 96.3% | UACC-62 melanoma 66.4% | LOX IMVI melanoma 77.1%

O=C(O)Cc1cc(=O)[nH]n(-c2ccccc2)c1=O
inactive: HCT-15 colon 107% | HT29 colon 103% | SNB-75 CNS 91.3% | SNB-19 CNS 119% | U251 CNS 99.9% | PC-3 prostate 94% | SK-MEL-5 melanoma 107% | UACC-62 melanoma 101% | LOX IMVI melanoma 100% | SK-MEL-28 melanoma 110%
